Reference: PubChem BioAssay AID1159580 (chemical genetic matrix, 2015)
The campaign covered roughly 5,500 compounds. About 2,000 (36%) were called active. Not shown: some 18% with an inconclusive outcome. Rule as the data show it: active = normalized growth mostly below about 0.91 (no sharp cut-off); inconclusive = no clear call, values can overlap the other calls; inactive = mostly above about 0.92. The list shows a part of the results.

Experiment: chemical genetic growth profiling, strain panel (AID 1159580);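 also: tested at 20 µM; growth read once vehicle control cultures reached saturation at 30 °C; 1 = growth at the plate median or of vehicle wells; lower values mean less growth of the strain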
Details: S. cerevisiae deletion strains, growth OD

Measured: normalized growth

Oc1ccc2c(c1)O[C@H](c1ccc(O)c(O)c1)[C@@H](O)C2
inactive: locus YAL013W, strain DEP1, stronger effect = lower value 1.03 | locus YAL021C, strain ccr4, stronger effect = lower value 1.02 | locus YAL026C, strain drs2, stronger effect = lower value 1.03 | locus YAL030W, strain snc1, stronger effect = lower value 1.02 | locus YBL061C, strain skt5, stronger effect = lower value 1.04 | locus YBR009C, strain hhf1, stronger effect = lower value 1.03 | locus YBR021W, strain FUR4, stronger effect = lower value 1.04 | locus YBR023C, strain chs3, stronger effect = lower value 1.03 | locus YBR171W, strain sec66, stronger effect = lower value 1.03 | locus YBR229C, strain ROT2, stronger effect = lower value 1.03 | locus YBR231C, strain swc5, stronger effect = lower value 1.03 | locus YBR279W, strain paf1, stronger effect = lower value 1.02 | locus YCL011C, strain gbp2, stronger effect = lower value 1.02 | locus YCL016C, strain dcc1, stronger effect = lower value 1.02 | locus YCL029C, strain bik1, stronger effect = lower value 1.02 | locus YCL061C, strain MRC1, stronger effect = lower value 1.02 | locus YCL069W, strain vba3, stronger effect = lower value 1.03 | locus YCR088W, strain abp1, stronger effect = lower value 1.02 | locus YDL005C, strain med2, stronger effect = lower value 1.02 | locus YDL035C, strain GPR1, stronger effect = lower value 1.07 | locus YDL040C, strain nat1, stronger effect = lower value 1.03 | locus YDL074C, strain BRE1, stronger effect = lower value 1.08 | locus YDL101C, strain DUN1, stronger effect = lower value 1.03 | locus YDL134C, strain PPH21, stronger effect = lower value 1.05 | locus YDL185W, strain tfp1, stronger effect = lower value 0.989 | locus YDL192W, strain arf1, stronger effect = lower value 1.03 | locus YDR001C, strain nth1, stronger effect = lower value 1.03 | locus YDR069C, strain doa4, stronger effect = lower value 1.03 | locus YDR101C, strain arx1, stronger effect = lower value 1 | locus YDR137W, strain rgp1, stronger effect = lower value 1.01 | locus YDR150W, strain NUM1, stronger effect = lower value 1.03 | locus YDR159W, strain sac3, stronger effect = lower value 1.04 | locus YDR162C, strain NBP2, stronger effect = lower value 1.04 | locus YDR195W, strain ref2 0.991 | locus YDR297W, strain sur2, stronger effect = lower value 1.03 | locus YDR318W, strain mcm21, stronger effect = lower value 1.01 | locus YDR334W, strain swr1, stronger effect = lower value 1.04 | locus YDR335W, strain msn5, stronger effect = lower value 1.03 | locus YDR388W, stronger effect = lower value 0.992 | locus YDR392W, strain spt3, stronger effect = lower value 1.03 | locus YDR502C, strain sam2, stronger effect = lower value 0.993 | locus YEL003W, strain gim4, stronger effect = lower value 1.03 | locus YEL037C, strain rad23, stronger effect = lower value 1.02 | locus YEL061C, strain CIN8 (second series), stronger effect = lower value 1.03 | locus YEL061C, strain CIN8, stronger effect = lower value 1.03 | locus YER015W, strain faa2, stronger effect = lower value 1.02 | locus YER016W, strain bim1, stronger effect = lower value 1.02 | locus YER110C, stronger effect = lower value 1.02 | locus YER111C, strain swi4, stronger effect = lower value 1.03 | locus YER155C, strain BEM2 (second series), stronger effect = lower value 1.03 | locus YER155C, strain BEM2, stronger effect = lower value 1.03 | locus YER167W, strain BCK2, stronger effect = lower value 1.03 | locus YFR010W, strain ubp6, stronger effect = lower value 1.02 | locus YGL078C, strain dbp3, stronger effect = lower value 1.01 | locus YGL086W, strain mad1, stronger effect = lower value 0.997 | locus YGL167C, strain pmr1, stronger effect = lower value 1.02 | locus YGL173C, strain kem1, stronger effect = lower value 1.04 | locus YGL227W, strain vid30, stronger effect = lower value 1.03 | locus YGL240W, strain doc1, stronger effect = lower value 1.03 | locus YGL248W, strain PDE1, stronger effect = lower value 1.06 | locus YGL253W, strain hxk2, stronger effect = lower value 1.02 | locus YGR078C, strain PAC10, stronger effect = lower value 1.04 | locus YGR135W, strain pre9, stronger effect = lower value 1.01 | locus YGR252W, strain gcn5, stronger effect = lower value 0.989 | locus YHR013C, strain ard1, stronger effect = lower value 1.02 | locus YHR027C, strain rpn1, stronger effect = lower value 1.02 | locus YHR030C, strain SLT2, stronger effect = lower value 1.03 | locus YHR079C, strain IRE1 (second series), stronger effect = lower value 1 | locus YHR094C, strain hxt1, stronger effect = lower value 0.99 | locus YHR129C, strain ARP1, stronger effect = lower value 1.03 | locus YHR142W, strain chs7, stronger effect = lower value 1.04 | locus YHR200W, strain rpn10, stronger effect = lower value 1 | locus YIL066C, strain RNR3, stronger effect = lower value 1.04 | locus YIL073C, strain SPO22, stronger effect = lower value 1.1 | locus YIL125W, strain kgd1, stronger effect = lower value 1.02 | locus YIR030C, strain dcg1, stronger effect = lower value 1 | locus YJL092W, strain hpr5, stronger effect = lower value 1.02 | locus YJL095W, strain BCK1 (second series), stronger effect = lower value 1.03 | locus YJL095W, strain BCK1, stronger effect = lower value 1.08 | locus YJL115W, strain asf1, stronger effect = lower value 1.02 | locus YJL129C, strain trk1, stronger effect = lower value 1.04 | locus YJL134W, strain LCB3, stronger effect = lower value 1.03 | locus YJL154C, strain vps35, stronger effect = lower value 1.02 | locus YJL164C, strain tpk1, stronger effect = lower value 1.03 | locus YJL166W, strain qcr8, stronger effect = lower value 1.03 | locus YJL168C, strain set2, stronger effect = lower value 1.01 | locus YJL187C, strain SWE1 (second series), stronger effect = lower value 1.04 | locus YJL187C, strain SWE1, stronger effect = lower value 1.03 | locus YJR043C, strain POL32, stronger effect = lower value 1.06 | locus YKL009W, strain mrt4, stronger effect = lower value 1.01 | locus YKL068W, stronger effect = lower value 0.988 | locus YKL085W, strain MDH1 (second series), stronger effect = lower value 1.01 | locus YKL085W, strain MDH1, stronger effect = lower value 1.01 | locus YKL160W, strain elf1, stronger effect = lower value 1.02 | locus YKL190W, strain CNB1, stronger effect = lower value 1.03 | locus YKR001C, strain vps1, stronger effect = lower value 1.04 | locus YKR026C, strain gcn3, stronger effect = lower value 1.02 | locus YKR091W, strain srl3, stronger effect = lower value 1.03 | locus YLL001W, strain dnm1, stronger effect = lower value 1.02 | locus YLL026W, stronger effect = lower value 1.03 | locus YLL041C, strain sdh2, stronger effect = lower value 1.03 | locus YLR027C, strain aat2, stronger effect = lower value 1.02 | locus YLR039C, strain RIC1, stronger effect = lower value 1.23 | locus YLR058C, strain SHM2, stronger effect = lower value 1.04 | locus YLR102C, strain apc9, stronger effect = lower value 0.992 | locus YLR221C, strain rsa3, stronger effect = lower value 1.02 | locus YLR258W, strain gsy2, stronger effect = lower value 1.03 | locus YLR262C, strain YPT6 (second series), stronger effect = lower value 1.04 | locus YLR262C, strain YPT6, stronger effect = lower value 1.25 | locus YLR268W, strain sec22, stronger effect = lower value 1.02 | locus YLR320W, strain mms22, stronger effect = lower value 1.05 | locus YLR330W, strain CHS5, stronger effect = lower value 1.03 | locus YLR342W, strain FKS1, stronger effect = lower value 1.03 | locus YLR357W, strain rsc2, stronger effect = lower value 1.06 | locus YLR370C, strain arc18, stronger effect = lower value 1.04 | locus YLR371W, strain rom2, stronger effect = lower value 1.02 | locus YLR384C, strain iki3, stronger effect = lower value 1.03 | locus YLR418C, strain cdc73, stronger effect = lower value 1.03 | locus YML016C, strain PPZ1, stronger effect = lower value 1.03 | locus YML032C, strain rad52, stronger effect = lower value 1.01 | locus YML120C, strain ndi1, stronger effect = lower value 1.03 | locus YML124C, strain tub3, stronger effect = lower value 1.01 | locus YMR058W, strain fet3, stronger effect = lower value 1.02 | locus YMR078C, strain ctf18, stronger effect = lower value 0.992 | locus YMR125W, strain sto1, stronger effect = lower value 1.02 | locus YMR129W, stronger effect = lower value 1.03 | locus YMR205C, strain PFK2, stronger effect = lower value 1.06 | locus YMR223W, strain ubp8, stronger effect = lower value 0.999 | locus YMR231W, strain pep5, stronger effect = lower value 1.01 | locus YMR307W, strain GAS1, stronger effect = lower value 1.2 | locus YNL067W, strain RPL9B, stronger effect = lower value 1.02 | locus YNL071W, strain lat1, stronger effect = lower value 1.05 | locus YNL153C, strain GIM3, stronger effect = lower value 1.04 | locus YNL209W, strain ssb2, stronger effect = lower value 1.01 | locus YNL233W, strain BNI4, stronger effect = lower value 1.04 | locus YNL248C, strain rpa49, stronger effect = lower value 1.03 | locus YNL250W, strain rad50, stronger effect = lower value 1.01 | locus YNL271C, strain bni1, stronger effect = lower value 1.03 | locus YNL298W, strain CLA4, stronger effect = lower value 1.01 | locus YNL307C, strain MCK1, stronger effect = lower value 1.01 | locus YNL322C, strain KRE1 (second series), stronger effect = lower value 1.02 | locus YNR049C, strain mso1, stronger effect = lower value 1.03 | locus YNR052C, strain pop2, stronger effect = lower value 1 | locus YOL012C, strain htz1 0.833 | locus YOL147C, strain pex11, stronger effect = lower value 0.996 | locus YOR001W, strain rrp6, stronger effect = lower value 1.03 | locus YOR061W, strain CKA2, stronger effect = lower value 1.04 | locus YOR069W, strain VPS5, stronger effect = lower value 1.03 | locus YOR070C, strain gyp1, stronger effect = lower value 1.03 | locus YOR080W, strain dia2, stronger effect = lower value 1.02 | locus YOR083W, strain WHI5, stronger effect = lower value 1.02 | locus YOR106W, strain vam3, stronger effect = lower value 1.03 | locus YOR136W, strain idh2, stronger effect = lower value 0.996 | locus YOR144C, strain elg1, stronger effect = lower value 0.992 | locus YOR184W, strain ser1, stronger effect = lower value 1.05 | locus YOR265W, strain rbl2, stronger effect = lower value 1.03 | locus YOR270C, strain vph1, stronger effect = lower value 1.06 | locus YOR290C, strain snf2, stronger effect = lower value 1.05 | locus YOR316C, strain cot1, stronger effect = lower value 0.999 | locus YPL051W, strain arl3, stronger effect = lower value 1.01 | locus YPL078C, strain atp4, stronger effect = lower value 1.02 | locus YPL106C, strain sse1, stronger effect = lower value 0.998 | locus YPL240C, strain hsp82, stronger effect = lower value 1.02 | locus YPR119W, strain clb2, stronger effect = lower value 0.996 | locus YPR141C, strain kar3, stronger effect = lower value 1.01 | locus YPR163C, strain tif3, stronger effect = lower value 0.999 | locus YPR167C, strain met16, stronger effect = lower value 0.996 | strain wtn01, stronger effect = lower value 1.02
